In paper PMC4552634, “A New Set of Chemical Starting Points with Plasmodium falciparum Transmission-Blocking Potential for Antimalarial Drug Discovery” (PLoS ONE, 2015):
About 3,200 (25%) of roughly 13,000 compounds showed an effect of 50% or more. Some of the results follow.

tested on: P. falciparum stage V gametocytes; parameters: BacTiter-Glo ATP luminescence viability of purified stage V gametocytes in 384-well plates, per cent inhibition versus DMSO; conditions: 48 h, 5 µM; inhibitor

SMILES | % Inhibition [%]
O=C(NC1CCN(Cc2ccccc2O)C1)c1ccc(Cl)c(Cl)c1 (centres unmarked) [TCMDC-141737] | 3.103
COc1ccc2nccc(N3CCC(O)(CCNCc4ccc5c(n4)NC(=O)CS5)CC3)c2n1 [TCMDC-134553] | -13.65
O=C(Nc1ccc(C(=O)OCC2CCCN3CCCCC23)cc1)c1ccc([N+](=O)[O-])cc1 (stereo not drawn) [TCMDC-124028] | -7.885
COc1ccc(OCC(O)CN(Cc2ccccc2OC)C(=O)Nc2ccc(Br)cc2)cc1 (centres unmarked) [TCMDC-141494] | 25.96
COc1cc2nc(NCCc3cccc(Cl)c3)nc(NCc3ccccc3)c2cc1OC [TCMDC-135266] | 90.56
CC(C)(C)c1ccc(NC(=O)N[C@@H]2CCN(c3ccnc4ccccc34)C2)cc1 [TCMDC-141573] | 101
Cc1cc(NCCCCCCN)nc(Nc2ccc(Cl)cc2)n1 [TCMDC-138191] | 54.5
CN1CCN(c2cccc(Nc3nccc(NCC(O)c4ccccc4)n3)c2)CC1 (stereo not drawn) [TCMDC-136468] | 11.64
O=c1[nH]c2c(cc1CNC1CCCCC1)c(-c1ccc(F)cc1)nn2-c1ccccc1 [TCMDC-125352] | 14.87
O=c1cc(NCCCNCc2cc(Br)cs2)[nH]c2ccccc12 [TCMDC-139310] | -17.04
O=C1Nc2cccc3c2C1(CCCCCN1CCC(c2c[nH]c4ccncc24)CC1)CCC3 (centres unmarked) [TCMDC-140504] | 73.67
COc1cc2nc(N3CCC(CNC(=O)c4ccc(-c5ccc(C(=O)N(C)C)cc5OCCN(C)C)cc4)CC3)nc(N)c2cc1OC [TCMDC-138760] | 100.1
FC(F)(F)c1ccc2[nH]c(-c3cccc(-c4ccc(CNCC5CCCO5)cc4)c3)nc2c1.O=C(O)C(F)(F)F (stereo not drawn) [TCMDC-133103] | -16.51
O=C1c2ccccc2CCC1CCN1CC=C(c2c[nH]c3ccccc23)CC1 (centres unmarked) [TCMDC-140685] | -66.61
CCN(CCCN1CCCCC1)c1cc(C)nc(Nc2cc(F)cc(F)c2)n1 [TCMDC-132450] | 49.02
CCCO[C@H](C(=O)OC)[C@@H](CC1Cc2ccccc2C1)C(=O)NCCC1=CCCCC1 [TCMDC-140419] | -16.75
COc1ccc(-n2ncc(C(=O)N3CCC4(C3)C(=O)N(c3ccccc3)c3ccccc34)c2C)cc1 (stereo not drawn) [TCMDC-134122] | -6.778
CCN(CC)CCNc1ccnc2[nH]c3ccc([N+](=O)[O-])cc3c12 [TCMDC-131978] | 4.282
O=C(Nc1ccc(Oc2ccccc2)cc1)NC1CCC(CN2CCC(c3c[nH]c4ccccc34)CC2)CC1 (stereo not drawn) [TCMDC-140186] | 102.3
N#Cc1ccc2[nH]cc(CN3CCC4(CC3)CN(CCNCc3ccccc3)C(=O)O4)c2c1 [TCMDC-136732] | -34.87
CN1CCN(c2nsc3ccc(-c4ccc(NC(=O)Nc5cc(C(F)(F)F)ccc5F)cc4)cc23)CC1 [TCMDC-133435] | 89.92
NC1CCCN(Cc2ccc(-c3cccc(-c4nc5ccccc5[nH]4)c3)cc2)C1 (centres unmarked) [TCMDC-133880] | 58.58
COc1cc2c(cc1S(=O)(=O)c1ccc(NC(=O)c3cccc(C(F)(F)F)c3)cc1)CCN(C)CC2 [TCMDC-133791] | -4.764

SMILES | % Inhibition [%]
Cc1noc(C)c1-c1ccc2c(Nc3ccc(C#N)cc3)c(C(N)=O)cnc2c1 [TCMDC-136029] | 27.78
O=C(Nc1ccc(S(=O)(=O)NCCCN2CCOCC2)cc1)c1cc(-c2ccccc2)n[nH]1 [TCMDC-125046] | -31.32
CC(C)(C)C1CCC(C(=O)c2ccc3ccccc3c2O)CC1 (stereo not drawn) [TCMDC-137495] | 11.22
CC(C)(C)c1cc(C(=O)N2CCN(c3ncnc4ccsc34)CC2)n(Cc2ccccc2)n1 [TCMDC-133771] | -19.67
COc1ccc(-c2ccc(CNC(=O)c3ccc(Cl)cc3)c(F)c2)cc1CN1CCCN(C)CC1 [TCMDC-133369] | -6.152
COc1ccc(Cc2c(C)nc3nc(N)nc(N)c3c2C)cc1OC [TCMDC-137649] | 1.878
NC(=NCCc1ccc(Cl)cc1)c1ccc(Cl)c(Cl)c1 [TCMDC-137459] | -9.34
CCCCCCCCc1[nH]c(C)c(Br)c(=O)c1Br [TCMDC-137433] | 43.41
CCN1CCC(N(Cc2ccc(-c3ccc(C(F)(F)F)cc3)cc2)C(=O)Cn2c(CCc3cccc(F)c3F)cc(=O)c3cn(C)nc32)CC1 [TCMDC-141156] | 59.01
CN(C)c1cc(C(=O)N[C@@H](Cc2ccccc2)[C@H](O)CNC2CCCCC2)cc2[nH]ccc12 [TCMDC-136317] | -94.17
COc1cc(OC)cc(-c2nn(-c3ccc([N+](=O)[O-])cc3Cl)c(=S)n2CC2CCCO2)c1 (centres unmarked) [TCMDC-135129] | 88.54
CNCCCNCc1ccc(-c2ccc(F)c(Cl)c2)o1 [TCMDC-125237] | 65.13
Cc1csc2nc(-c3ccccn3)nc(Nc3ccncn3)c12 [TCMDC-138927] | 119.9
Cc1cc(C(=O)Nc2ccc(C)c(-c3nc(N(C(=O)c4ccc(F)c(C)c4)C4CCNCC4)nc4c3ccc(=O)n4-c3c(F)cccc3F)c2)ccc1F [TCMDC-135913] | 55.46
COc1ccc(Nc2nc(N/N=C/c3cc(Br)ccc3O)nc(Nc3ccc([N+](=O)[O-])cc3)n2)cc1 [TCMDC-124182] | 30.94
CC(C)COc1ccc(Cl)cc1Cc1ccc(-c2nc3ccc(Cl)cc3[nH]2)o1 [TCMDC-136546] | -3.56
O=C(Cc1cccc2ccccc12)N1CCc2cc3nccc(N4CCN5CCC[C@H]5C4)c3cc21 [TCMDC-140040] | -3.161
COc1ccc(Cc2cnc(N)nc2N)cc1OCCCOc1ccccc1 [TCMDC-137364] | -5.696
CN1CCC(NCc2ccc(-c3cccc(S(=O)(=O)NCc4ccccc4)c3)cc2)CC1 [TCMDC-132238] | 104.8
COc1ccc(CN(C)CCCc2ccc(NC(=O)c3cccc4c(=O)c5cccc(F)c5[nH]c34)cc2)cc1OC [TCMDC-131964] | 81.66
COc1cc2nc(N3CCC(CNC(=O)/C=C/c4ccccc4F)CC3)nc(N)c2cc1OC.Cl [TCMDC-138163] | 35.62
COc1ccc(S(=O)(=O)N(c2cc(Br)cc3c2OCC3)S(=O)(=O)c2ccc(OC)c(N3CCN(C)CC3)c2)cc1N1CCN(C)CC1 [TCMDC-139809] | 54.84
CNC(=O)c1cncc(/C=C/c2ccccc2S(N)(=O)=O)c1 [TCMDC-138266] | 49.76

SMILES | % Inhibition [%]
O=C(Nc1ccc(Cl)c(C(F)(F)F)c1)c1ccc(Cl)c([N+](=O)[O-])c1 [TCMDC-125647] | -24.24
COc1ccc2ncc(C#N)c(CCN3C4CCC3CC(NCc3ccc5c(n3)NC(=O)CS5)C4)c2c1 (centres unmarked) [TCMDC-135180] | 37.34
COCCNCc1ccc(-c2ccc(CN(C(=O)Nc3ccccc3)C3CCN(Cc4ccccc4)CC3)cc2)cc1 [TCMDC-140600] | 51.26
O=C(Nc1ccc(OC2CCN(Cc3ccc(F)cc3)CC2)c(Cl)c1)c1ccoc1 [TCMDC-133744] | 29.48
N[C@@H](CCNCc1ccc(-c2cccnc2)cc1)Cc1ccc(F)c(F)c1 [TCMDC-132122] | 33.59
O=C(CN1CCCCC1)Nc1ccc(Nc2nccc(NCC(O)c3ccccc3)n2)cc1 (centres unmarked) [TCMDC-136469] | -6.593
CNCCNc1nccc(N2CCc3ncnc(Nc4ccc(OCc5cccc(F)c5)c(Cl)c4)c3C2)n1 [TCMDC-135478] | 99.42
CS(=O)(=O)Cc1ccc(Nc2nccc(-c3c(-c4cccc(NC(=O)c5c(F)cccc5F)c4)nn4ccccc34)n2)cc1 [TCMDC-135669] | -24.51
COc1ccc(Cl)cc1N1CCN(CCCNC(=O)c2ccc(-c3nc4c(C)cccc4[nH]3)s2)CC1 [TCMDC-140050] | -10.33
O=C(NC(=S)Nc1cc(C(F)(F)F)cc(C(F)(F)F)c1)c1ccc(Cl)cc1 [TCMDC-124077] | 25.76
COc1cccc(OC)c1C(=O)N1CCC2(CC1)C(=O)N(CC(=O)NC1CCCCC1)CN2c1ccccc1 [TCMDC-125168] | -28.41
CC1(C)CCNc2cc(NC(=O)c3ccc(-c4ncccc4C(F)(F)F)cc3)ccc21 [TCMDC-133353] | 8.36
Fc1cccc(Nc2nc(NCCc3ccc(Cl)cc3)nc(Nc3cccc(F)c3)n2)c1 [TCMDC-135141] | 40.3
CC/N=C(/NCCCCCCN/C(=N/CC)NCc1ccccc1)NCc1ccccc1 [TCMDC-137726] | -33.37
O=C(NC1CCN(CC2(c3ccccc3)CCCC2)CC1)c1[nH]ncc1Cl [TCMDC-124836] | 56.38
Cn1c(N)c(C(=O)CSc2nnc(-c3cccs3)n2Cc2ccccc2)c(=O)n(C)c1=O [TCMDC-124496] | -5.537
CC(=O)Oc1cc(C)ccc1C1CCN(CCCCNC(=O)c2ccc(NC(=O)c3ccc(Cl)cc3)cc2)CC1 [TCMDC-138630] | -17.17
CN1CCN(S(=O)(=O)c2ccc3nccc(Nc4ccc(Oc5ccccc5)cc4)c3c2)CC1 [TCMDC-138691] | -22.54
CN1c2ccc([N+](=O)[O-])cc2C(C)(C)C12C=Cc1cc(Br)cc([N+](=O)[O-])c1O2 (centres unmarked) [TCMDC-124178] | 98.03
CCN1CCCC(CNC(=O)/C(=C/C=C/c2cc3cc(Cl)c(Cl)cc3[nH]2)OC)C1 (centres unmarked) [TCMDC-139380] | -27.83
CCNc1cc(C(=O)N[C@@H](Cc2ccccc2)[C@H](O)CNC2(C)CCCCC2)cc(N2CCCCS2(=O)=O)c1 [TCMDC-134703] | 93.77
CN(CCN1CCCC1)c1nc2ccc(-n3cnc4cc(-c5ccc(Cl)cc5)sc4c3=O)cc2[nH]1 [TCMDC-138918] | 5.034
